Among all 310,000 compounds or so, about 11,000 (3.5%) were called active. Another 8% or so got no clear call; they are omitted. The sample holds actives, similar compounds and a random draw of the others, so the mix is not that of the screen. Unmarked numbers belong to inactive results. Calls follow the shape of the dose curve; as a rule, active = well fitted inhibition curve with a large enough effect; inconclusive = small, poorly fitted or top-dose-only effect, or effect the other way; inactive = flat fitted curve, though single readings scatter.
% is scaled to controls: 0 for no effect and ±100 for the full control effect; potency is read from the fitted curve at half-maximal effect.

The nature of the assay: VP16 counterscreen qHTS for inhibitors of ROR gamma transcriptional activity.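 Also: Gal4-VP16 expression switched on by copper sulfate through the metallothionein promoter; nearly all actives have a fitted effect of over 50% in size.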 Particulars: Drosophila S2 Gal4-VP16 UAS-luciferase, luminescence, 20 h; series mostly up to 53.6 µM; activity, negative = inhibition: at the top concentration. The source says:
NIH Molecular Libraries Probe Production Network [MLPCN]
NIH Chemical Genomics Center [NCGC]
Assay Provider: Dan Littman, New York University
The retinoic acid-related orphan receptor (ROR) gamma is a transcription factor that has a central role in the differentiation of Th17 cells, a subset of T helper cells that secrete the inflammatory cytokines IL-17, IL-17F, and IL-22. Th17 cells have been implicated in graft versus host disease, autoimmune disease and asthma. ROR gamma is induced in naive T helper cells in the presence of TGF-beta combined with IL-6, IL-21, or IL-23, and thereafter directs the expression of the Th17 lineage cytokines. To identify nonspecific inhibitors, a Drosophila Schneider cell line was stably transfected with two vectors: a gene expressing a fusion of the Gal4 DNA binding domain and VP16 transactivation domain under the control of the metallothionine promoter and a Photinus luciferase reporter regulated by the Gal4 binding site enhancer, UAS. […] Small molecule inhibitors that inhibit components common to the RORgt and VP16 assays, such as the Gal4 DNA binding domain or the UAS luciferase reporter, will be active in both assays and thus scored as nonspecific.
For screening, 600 cells in 4 uL/well were dispensed into white solid 1536-well plates (Grenier) using a solenoid-based dispenser. Following transfer of 23 nL compound or DMSO vehicle by a pin tool, the plates were incubated 1 hr at ambient temperature, and 1 uL/well copper sulfate (700 uM final concentration) was added. The plates were centrifuged 15 s at 1000 RPM and incubated 20 hr at ambient temperature. After addition of 1.5 uL Photinus luciferase detection reagent, the plates were incubated 10 min at ambient temperature and then read by a ViewLux (Perkin Elmer) to detect luminescence.
Background: A counterscreen serves to expose hits that act by an unwanted route or on another target.
On to `COCC1CCN(C(=O)CCc2nnc(C3(c4ccc(Cl)cc4)CCC3)o2)C1` (stereo not drawn), for which the “activity, negative = inhibition” value was 27.7%.
As for `CC1CCC(NS(=O)(=O)c2ccc3c(c2)CC(=O)N3)CC1` (stereo not drawn), the “activity, negative = inhibition” value is 2.3%.
Still for that read-out and setting: with `COc1ccccc1Cn1c(CO)nc2ccccc21` the figure was -7.92%.
On to `COc1cc(NS(=O)(=O)c2ccc(N=Cc3c(C)[nH]n(-c4ccccc4)c3=O)cc2)nc(OC)n1`, for which the “activity, negative = inhibition” value was -3.08%.
Regarding `O=C(CC(O)(C(F)(F)F)C(F)(F)F)Nc1ccc(Cl)c(Cl)c1`, the Potency is 5.01 µM (active).
For the compound `COc1ccc(NC(=O)CCS(=O)(=O)c2cc3c(cc2Cl)NC(=O)CO3)cc1OC`, the “activity, negative = inhibition” value was -4.94%.
Same read-out and setting: with `COc1ccc(-n2nc(C(=O)NCC(=O)N3CCCCCC3)c3ccccc3c2=O)cc1Cl` the figure was 1.85%.
For the compound `CCN(CC)CCOc1ccc2c(c1)C(=NNC(=O)c1ccccn1)c1cc(OCCN(CC)CC)ccc1-2`, the Potency is 10 µM (active).
In the case of `CCOCCCNc1c(CC)c(C)c(C#N)c2nc3ccccc3n12`, the “activity, negative = inhibition” value was 1.69%.
On the same count and under the same terms, with `N#Cc1cccc(CN2CCC(=O)N([C@H](CO)c3ccccc3)CC2)c1` the figure was 0.328%; with `O=C(Cc1nc2ccccc2[nH]c1=O)c1ccc(Cl)cc1`, 4.55%; with `C/[N+]([O-])=C\c1ccc([N+](=O)[O-])o1`, 2.41%.
On to `NS(=O)(=O)c1ccc(N=Nc2c(O)[nH]c3ccc(Br)cc23)cc1`, for which the “activity, negative = inhibition” value was -23.4%.
On to `CCCc1cc(C(=O)Nc2ccc(Cl)cn2)cs1`, for which the “activity, negative = inhibition” value is -25.9%.
On the same count and under the same terms, with `Cc1nnc(N/N=C/c2cccs2)[nH]c1=O` the figure was -2.28%.
Turning to `O=C(c1ccccc1)N1N=C(c2ccccc2O)CC1c1ccc(Br)cc1` (stereo not drawn), the “activity, negative = inhibition” value is -4.58%.
In the case of `CCOC(=O)C1CCN(C(=O)Cn2nc(C)c3c(C)n(-c4ccccc4)nc3c2=O)CC1`, the “activity, negative = inhibition” value was -3.98%.
On the same count and under the same terms, with `COc1ccc(C(=O)CSc2nnc(-c3ccco3)o2)cc1` the figure was 0.967%; with `Cc1nn(Cc2ccccc2)c(Cl)c1C(=O)OC1CCOC1=O` (stereo not drawn), -5.18%; with `Cc1ccc(CC2S/C(=C(/C#N)C(=O)N3CCOCC3)N(c3ccccc3)C2=O)cc1` (stereo not drawn), -4.04%.
For the compound `COC(=O)c1cc(S(=O)(=O)N2CCN(c3cc(C)ccc3C)CC2)c[nH]1`, the “activity, negative = inhibition” value is -10.5%.
As for `Cc1cccc(-n2ncc(Cl)c(Cl)c2=O)c1`, the Potency was 14.1 µM (active).
Consider `COc1cc(/C=N/N2CCN(c3ccccc3)CC2)ccc1OC(C)=O`, for which the “activity, negative = inhibition” value was 1.56%.
As to `CCN(CC)c1ccc(/C=N/NC(=O)CNC(=O)c2cccnc2)cc1`, the “activity, negative = inhibition” value was 2.67%.
For the compound `COC(=O)Cc1ccc(Oc2ncc(C(F)(F)F)cc2Cl)cc1`, the “activity, negative = inhibition” value was 5.94%.
With `COc1cc2c(cc1OC)/C(=C/C(=O)c1ccc(NC(C)=O)cc1)NCC2`, the “activity, negative = inhibition” value was -3.3%.
For the compound `C=CCNC(=S)NNc1ncnc2sc3c(c12)CC(C)(C)OC3`, the Potency was 7.08 µM (active).
For `CCCN1CNC(=S)N(CCc2ccccc2)C1`, the Potency is 3.16 µM (active).
For the compound `CCOC(=O)C1(Cc2ccccc2C)CCCN(C(=O)CCc2c(C)noc2C)C1` (stereo not drawn), the “activity, negative = inhibition” value is -7.72%.
As to `Cn1c2ccccc2c(=O)c2c(=O)n(Cc3ccco3)c(COc3ccccc3)nc21`, the Potency was 17.8 µM (active).
`Cc1ccc2nc(N3C(=O)C(O)=C(C(=O)c4ccco4)C3c3cccc(O)c3)sc2c1` (stereo not drawn): the “activity, negative = inhibition” value was -7.39%.
For `C=CCn1c(SCc2csc(C)n2)nc2scc(-c3ccc(C)o3)c2c1=O`, the “activity, negative = inhibition” value was -2.23%.
In the case of `O=C(CCc1ccccc1)NCc1cccnc1`, the “activity, negative = inhibition” value was 2.5%.
For `C#CC(CCN1CCCCC1)(OC)c1ccccc1` (stereo not drawn), the “activity, negative = inhibition” value was -3.36%.
As to `CCN1/C(=C/C(=S)Nc2ccccc2)Sc2ccccc21`, the Potency is 12.6 µM (active).
For `C[C@H](NC(=O)[C@@H]1Cc2ccccc2CN1C(=O)OC(C)(C)C)C(=O)NC1CCCC1`, the “activity, negative = inhibition” value was -1.53%.
As to `CCN1C(=S)N[C@@H](CCc2ccccc2)[C@H](C(=O)OC)[C@H]1C`, the “activity, negative = inhibition” value was -15.7%.
Same read-out and setting: in the case of `Cc1ccccc1NC(=O)c1ccccc1NS(=O)(=O)c1cccc2cccnc12` it was -4.15%.
In the case of `Cc1cc(C)c2c(NC(=O)C3CC3)nn(C)c2n1`, the “activity, negative = inhibition” value is 1.02%.
Consider `O=C(COC(=O)c1ccc(Oc2ccccc2)cc1)Nc1nnc(-c2ccccc2)o1`, for which the Potency was 5.62 µM (active).
`CC1CCN(CC(=O)Nc2nccs2)CC1`: the “activity, negative = inhibition” value was -5.42%.
For the compound `Cc1cccc(N(C)C(=O)CN2C(=O)COc3ccc(S(=O)(=O)N4CCCCCC4)cc32)c1`, the “activity, negative = inhibition” value was -1.84%.
For the compound `CCOC(=O)c1sc(NC(=O)c2cc(S(=O)(=O)N3CCOCC3)ccc2C)nc1C`, the “activity, negative = inhibition” value was 8.12%.
Consider `C=CCNC(=O)CSc1nc2scc(-c3ccco3)c2c(=O)n1CC=C`, for which the “activity, negative = inhibition” value was 2.38%.
As for `COc1cc2c(cc1OC)C(c1ccccc1Br)NC(=O)C2` (stereo not drawn), the “activity, negative = inhibition” value was -3.64%.
For `CN(CCc1ccccn1)C(=O)c1ccc(OC2CCN(CCc3ccccc3)CC2)cc1`, the “activity, negative = inhibition” value was 2.42%.
Still for that read-out and setting: with `COC(=O)C1(CCSC)NC(c2ccc(OC)cc2OC)C2C(=O)N(c3cccc(C(C)=O)c3)C(=O)C21` (stereo not drawn) the figure was 0.119%.
On to `CN(C)CCCN(C(=O)c1ccc(S(=O)(=O)N2CCCCCC2)cc1)c1nc2ccc(Br)cc2s1`, for which the Potency was 17.8 µM (active).
In the case of `CCc1ccc(NC(=O)N2CCc3ccccc3C2)cc1`, the “activity, negative = inhibition” value is 4.84%.
As to `O=C(CO/N=C/c1ccccc1OC(F)F)NC1CCCC1`, the “activity, negative = inhibition” value is -0.0109%.
On to `COC(=O)c1ccc(CSc2ccc3nnc(-c4ccccc4)n3n2)o1`, for which the Potency was 20 µM (active).
With `CC(C)(C)SCCSC1=CC(=O)CC(c2ccccc2)C1` (stereo not drawn), the “activity, negative = inhibition” value was 28.7%.
On to `COc1ccccc1Oc1nc(-c2cccnc2)nc2ccccc12`, for which the “activity, negative = inhibition” value was 9.33%.

(Values after PubChem BioAssay AID2546 (National Center for Advancing Translational Sciences (NCATS), 2010).)
